# From PubChem
# Hits are enriched below; roughly 7.6% of the tested compounds scored in any of these assays.
# BRCA1 expr act: BRCA1 expression activation | MCF7-BRCA1-FFLuc reporter, luminescence, 48 h; response scale: scaled: vehicle 0%, 10 µM genistein 100% | Potency, µM (doses to about 46.1 µM), for inactives: at the highest dose activation, actives largely listed as activators | hit rate 1.1% among 380,000 | AID 624202; also: potency is read from the fitted curve at half-maximal effect; nearly all actives have a fitted effect of over 80% in size
#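 MCF7 cells carrying a BRCA1-firefly luciferase reporter (2000 cells/well, phenol-red free MEM) were attached for 2 h at 37 °C, then given compounds for 48 h. Luminescence was read 15 min after luciferase reagent; activity normalized to genistein (10 microM) and DMSO.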
# Giardia killer: kills Giardia lamblia | Giardia lamblia trophozoite viability | activity change, % at 7.66 µM, hits read low | hit rate 0.15% among 340,000; in the data active = activity change below about -80%; inconclusive = between about -30% and that limit;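 also: parasites exposed to compound for two days anaerobically before the ATP read; % is scaled to controls: 0 for no effect and ±100 for the full control effect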
#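 Trophozoites 100 cells/well + cpd; 48 hrs, 37 deg C, anaerobic. ATPLite 1-Step added, 15-30 min RT, luminescence read (ATP-based viability).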
# RORg inh: inhibitors of mouse ROR gamma transcriptional activity; hit rate 5.4% among 310,000; Potency, µM (titrated, usually from 53.6 µM), inactives show at the highest dose activity change, negative = inhibition, hits mostly inhibitors; Drosophila S2 Gal4-RORgamma UAS-luciferase reporter, 20 h; P51450; also: potency is read from the fitted curve at half-maximal effect; % is scaled to controls: 0 for no effect and ±100 for the full control effect; nearly all actives have a fitted effect of over 60% in size
# Target sequence (P51450 whole entry, looked up, the tested form may be a part): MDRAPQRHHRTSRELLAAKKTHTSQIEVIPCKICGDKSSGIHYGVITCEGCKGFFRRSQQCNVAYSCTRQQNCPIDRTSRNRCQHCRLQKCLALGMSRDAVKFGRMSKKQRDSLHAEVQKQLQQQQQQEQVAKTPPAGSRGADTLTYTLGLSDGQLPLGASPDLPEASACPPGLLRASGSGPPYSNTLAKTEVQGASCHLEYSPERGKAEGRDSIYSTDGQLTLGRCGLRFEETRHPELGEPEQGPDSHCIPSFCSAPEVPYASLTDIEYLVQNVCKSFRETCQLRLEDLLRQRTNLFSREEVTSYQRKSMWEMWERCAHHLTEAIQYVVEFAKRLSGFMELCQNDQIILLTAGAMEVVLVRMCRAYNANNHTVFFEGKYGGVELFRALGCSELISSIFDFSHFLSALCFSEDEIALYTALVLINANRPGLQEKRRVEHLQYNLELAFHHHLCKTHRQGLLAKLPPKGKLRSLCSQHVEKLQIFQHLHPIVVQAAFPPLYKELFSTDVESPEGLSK
#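 A Gal4/UAS one-hybrid system in insect cells: metallothionein-promoter Gal4–ROR gamma fusion plus Photinus luciferase reporter. Copper sulfate 700 uM final, 20 hr ambient incubation, luminescent detection after 10 min with reagent.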
# ELG1 repair inh: inhibitors of ELG1-dependent DNA repair in HEK293T cells | HEK293T ELG1-luciferase reporter, luminescence, 16 h; DNA damage induced by 5-fluorouridine | Potency, µM (series often up to 46.1 µM), without a hit: at the highest dose activity change, negative = inhibition, actives largely listed as inhibitors | hit rate 2.3% among 330,000 | AID 504467; also: potency is read from the fitted curve at half-maximal effect; % is scaled to controls: 0 for no effect and ±100 for the full control effect; nearly all actives have a fitted effect of over 55% in size
#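 Luminescence from the luciferase reporter, measured 30 min after ONE-Glo reagent at room temperature, was the read-out. Beforehand, 2,000 cells per well were exposed for 16 hr at 37 °C to 5-fluorouridine together with compound or vehicle.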
# Gal4-VP16 FLuc: counter-screen for ROR gamma inhibitors: Gal4-VP16 reporter. Drosophila S2 Gal4-VP16 UAS-luciferase, luminescence, 20 h. Potency, µM (doses to about 53.6 µM), inactives show at the top dose activity, negative = inhibition, most hits filed as inhibitors. hit rate 3.5% among 310,000. AID 2546;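 also: Gal4-VP16 expression switched on by copper sulfate through the metallothionein promoter; potency is read from the fitted curve at half-maximal effect; % is scaled to controls: 0 for no effect and ±100 for the full control effect; nearly all actives have a fitted effect of over 50% in size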
# p53 reactivator: mutant p53 re-activation in reporter cells; H1299 p53-A138V BP100-luciferase reporter, luminescence, 24 h; Potency, µM (doses to about 92.2 µM), for inactives: at the highest dose activity change, positive = activation, actives largely listed as activators; hit rate 0.063% among 320,000; AID 504706; also: potency is read from the fitted curve at half-maximal effect; % of control where 0% means no effect; nearly all actives have a fitted effect of over 45% in size
#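 H1299 (p53-null), stable ts p53-A138V + BP100-Luc; 1000 cells/well, Opti-MEM/10% FBS; cpd 4 pt, 1:5; 24 h, 37 deg C, 5% CO2; detection reagent 10 min RT; luminescence.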
# An asterisk follows results filed as active; ? = inconclusive; / = not tested or not shown; [ ] = dose if it differs, or a comment. Unless noted, calls follow the shape of the dose curve; as a rule, active = well fitted curve in the direction sought with a large enough effect; inconclusive = small, poorly fitted or top-dose-only effect, or another doubt; inactive = no such curve, though single readings can be large; an effect the other way counts as inactive or inconclusive.
SMILES,BRCA1 expr act,Giardia killer,RORg inh,ELG1 repair inh,Gal4-VP16 FLuc,p53 reactivator
Cc1ccccc1C(=O)NC(=S)N(Cc1ccccc1)c1ccccn1,29.5%,-8.4,/,?,/,29.0%
Cc1ccc(C(=O)OCC(=O)N2CCCc3ccccc32)cc1C,10.6%,-5.6,/,12.0%,/,7.2%
CCc1nc2c(OCc3ccccc3C(=O)OC)cccn2c1N(C)C(=O)c1cccc(OC)c1,-24.1%,/,/,/,/,/
COc1ccc(/C=C/C(=O)NCC2COc3ccccc3O2)c(OC)c1 (stereo not given),65.0%,-3.7,12.6%,-7.5%,?,11.1%
COc1ccc(-c2cc(C(=O)O)c3ccccc3n2)c(OC)c1,13.0%,-7.6,-12.2%,9.3%,-2.9%,2.2%
CCCC1CC(c2csc(N)n2)CCO1 (stereo not given),-5.3%,-7.7,-1.9%,-4.6%,-1.1%,-2.0%
CC(=O)C1=C(C)NC(SCC(=O)c2ccc(Cl)cc2)=C(C#N)C1CC(C)C (stereo not given),-25.3%,-2.5,11.2µM*,-4.6%,?,6.7%
Cn1c(-c2ccc(CN3CCCCC3)o2)nc2ccccc21,3.16µM*,-1.3,?,?,?,11.4%
O=C(Nc1ccccc1)C1CCCCC1,5.9%,-1.8,17.1%,13.5%,-1.0%,9.9%
COc1cc(-c2nc3ccc(N4CCN(C)CC4)cc3[nH]2)cc(OC)c1OC,-58.2%,-3.7,7.08µM*,?,?,0.7%
COC1OC2COC(c3ccccc3)OC2C(O)C1NC(C)=O (stereo not given),-12.7%,4.6,/,/,/,/
Fc1ccc(Cn2nnnc2C(c2ccc(Cl)cc2)N2CCSCC2)cc1 (stereo not given),-46.0%,9.5,-16.7%,-2.4%,-3.8%,-4.4%
CC(C)NC(=S)NN=C1c2ccccc2-c2ccccc21,-26.3%,-12.6,7.94µM*,3.0%,?,5.5%
CC(=O)/C(=N\Nc1ccccc1Cl)Sc1cccc2cccnc12,-30.4%,7.1,2.82µM*,6.5%,4.47µM*,-6.0%
N#CCCn1cc(C(=O)CN2C(=O)NC3(CCCCCC3)C2=O)c2ccccc21,-4.1%,48.2,/,7.5%,/,-7.2%
Cc1cc(C)c(N(Cc2ccccc2)S(=O)(=O)c2ccc(OCCNC(=O)c3cc4ccccc4o3)cc2)c(C(=O)NO)c1,/,/,10µM*,/,?,/
CC(Nc1nc(-c2ccc(F)cc2)cs1)c1nc2cc(Cl)c(Cl)cc2n1CCCO (stereo not given),-76.5%,-20.9,/,/,/,/
CCC(=O)NC(=S)Nc1ccc(OC)cc1OC,70.6%,-10.8,11.2µM*,?,?,6.8%
COc1cc(CNc2ccc3[nH]c(=O)[nH]c3c2)ccc1OCc1ccc(Cl)cc1,61.6%,5.0,2.82µM*,?,?,-24.3%
O=C(N/N=C/c1cn(-c2ccccc2)nc1-c1ccc2c(c1)OCCO2)c1ccncc1,?,-24.2,2.24µM*,?,5.01µM*,?
O=C(Nc1ccccc1)NC1CCCCCCC1,?,-5.7,/,/,/,/
CC(=O)N1N=C(c2ccc(C)o2)CC1c1ccc(Br)cc1 (stereo not given),10µM*,-9.2,35.9%,?,?,12.6%
O=[N+]([O-])c1ccc(C=NN2CCOCC2)s1,5.1%,/,/,/,/,/
O=C(Nc1ccc(OC(F)(F)F)cc1)N1CCN(c2ccnc3cc(Cl)ccc23)CC1,-57.0%,-0.3,?,18.3µM*,28.2µM*,2.2%
CCOc1cccc(C(=O)NC(=S)Nc2ccccc2)c1,11.2µM*,-3.4,4.47µM*,?,?,?
SMILES,BRCA1 expr act,Giardia killer,RORg inh,ELG1 repair inh,Gal4-VP16 FLuc,p53 reactivator
COc1ccc(C2(C)NC(=O)N(CC(=O)Nc3ccc(-c4nc5ccc(C)cc5s4)cc3)C2=O)cc1 (stereo not given),74.0%,12.4,-13.9%,?,-9.3%,4.1%
Cc1ccc(O)c(C2=NNC(c3ccc(Cl)cc3)C2)c1 (stereo not given),22.5%,24.5,7.94µM*,18.1%,12.6µM*,20.5%
CC1=C(C#N)c2nc(N)c(C#N)c(C)c2/C1=C\c1ccc(-c2ccccc2C(=O)O)o1,5.7%,-20.1,-17.3%,8.2µM*,1.9%,3.7%
CCOC(=O)N1CCN(C(=O)C2CC(=O)N(Cc3ccc(OC)cc3)C2)CC1 (stereo not given),1.8%,7.5,-7.1%,3.1%,-21.5%,-7.6%
CCCC[C@H](CC)CN=C(N)NC(N)=NCCCCCCN=C(N)NC(N)=NC[C@@H](CC)CCCC,/,/,?,/,-23.6%[17 µM],/
Cc1ccccc1-c1nnc(-c2ccccc2)o1,22.4%,3.6,29.4%,?,-8.0%,?
Cc1[nH]n(-c2ccccc2)c(=O)c1C=Nc1cnc2ccccc2c1,14.7%,-12.4,-40.8%,3.1%,-9.6%,-3.0%
Nc1c(C(=O)Nc2ccc(S(=O)(=O)N3CCCC3)cc2)sc2nc3ccc(OC(F)(F)F)cc3cc12,-79.8%,-5.8,15.8µM*,?,10µM*,0.0%
CC(C)Oc1ccc(Cn2c(-c3ccco3)n[nH]c2=S)cc1,0.6%,-1.4,2.82µM*,18.7%,4.47µM*,16.4%
Nc1nc(CN2CCCCCC2)nc(Nc2ccccc2)n1,9.4%,-2.8,-30.4%,3.7%,-0.6%[0.365 µM],6.9%
Cc1cc(C)nc(Nc2ccc(Br)cc2C(=O)O)n1,-29.0%,17.1,1.8%,2.7%,-0.5%,0.7%
CCC(=O)Nc1ccc(NC(=S)NC(=O)Cc2ccccc2)cc1,-21.0%,6.9,-1.7%,-2.0%,-8.4%,0.7%
CCCc1cc(-c2n[nH]c(C(=O)OCC)c2-c2cscn2)c(O)cc1O,-50.4%,3.6,?,?,?,-13.6%
Fc1ccccc1NC(=S)N/N=C/c1ccccc1Br,1.0%,1.5,3.16µM*,?,4.47µM*,?
Cc1ccc(C(=O)Nc2ccc(C(=O)N/N=C/c3ccc(C)o3)cc2)cc1,28.8%,-15.0,?,?,?,0.3%
O=[N+]([O-])c1ccccc1/C=N/n1c(-c2ccccc2)n[nH]c1=S,-10.9%,-2.0,?,1.5%,?,?
C/C(=N\NC(=O)COc1ccccc1-c1ccccc1)c1ccc(O)cc1O,-76.0%,-7.8,0.0%,23.1µM*,?,7.8%
COc1ccc(/C=C/C(=O)c2ccc([N+](=O)[O-])o2)cc1OC,-75.2%,-3.2,/,11.6µM*,/,-18.7%
Cc1ccc(Nc2c(-c3ccccn3)nc3cccc(C)n23)cc1,-71.3%,30.4,4.47µM*,?,?,24.4%
COCCNC(=S)Nc1ccccc1Cc1ccccc1,-8.8%,-0.3,3.55µM*,4.4%,10µM*,-2.6%
CCOc1ccc(NC(=O)c2ccc(F)c(S(=O)(=O)N3CCCC3)c2)cc1,-29.2%,/,/,/,/,/
